# Results: article PMC5540273 (PLoS ONE, 2017)
# Experiments:
# Conditions in all cases: concentration: 1 μM, replicates: in singlicate; n = 1
# [1] = tested on: PRKD3
# [2] = tested on: PRKG1
# [3] = tested on: PRKG2
# [4] = tested on: T1, PRKR
# T1 construct: gene EIF2AK2
# [5] = tested on: PRKX
# [6] = tested on: PRP4
# [7] = tested on: T2, PYK2
# T2 construct: gene PTK2B
# [8] = tested on: QSK
# [9] = tested on: RAF1
# [10] = tested on: RET
# [11] = tested on: RIOK1
# [12] = tested on: RIOK2
# [13] = tested on: RIOK3
# [14] = tested on: RIPK1
# [15] = tested on: RIPK2
# [16] = tested on: RIPK4
# [17] = tested on: RIPK5
# [18] = tested on: ROCK1
# [19] = tested on: ROCK2
# [20] = tested on: ROS1
# 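Also: KINOMEscan kinase panel screen.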
Compound,%Inh [1] [%],%Inh [2] [%],%Inh [3] [%],%Inh [4] [%],%Inh [5] [%],%Inh [6] [%],%Inh [7] [%],%Inh [8] [%],%Inh [9] [%],%Inh [10] [%],%Inh [11] [%],%Inh [12] [%],%Inh [13] [%],%Inh [14] [%],%Inh [15] [%],%Inh [16] [%],%Inh [17] [%],%Inh [18] [%],%Inh [19] [%],%Inh [20] [%]
Cn1cc(-c2cnc(N)c3c(-c4ccc5c(c4)CCN5C(=O)Cc4ccccc4)csc23)cn1 [GSK2593074],0,0,0,8,0,0,6,1,0,34,33,0,6,100,96.1,100,55,0,11,0
CN(c1ccc2c(c1)nc(NCc1ccccc1)n2C)c1ccnc(Nc2ccc(CS(C)(=O)=O)cc2)n1.Cl [GW811603],0,3,4,1,0,22,21,0,97.5,99.9,50,0,44,100,0,49,24,20,47,57
COc1cc(Nc2nccc(N3CCC(NS(=O)(=O)c4ccc(NC(C)=O)cc4)CC3)n2)cc(OC)c1OC [GSK1379825],0,5,0,0,15,18,37,20,60,30,76,66,59,81,80,48,0,28,26,48
CCNc1nccc(-c2c(-c3ccc(F)cc3)ncn2C2CCN(C)CC2)n1,36,0,0,0,0,0,0,0,0,0,10,0,29,8,36,0,0,0,0,0
COC(=O)Nc1nc2ccc(Oc3ccc(NC(=O)Nc4cc(C(F)(F)F)ccc4F)cc3)cc2[nH]1.Cl [GW654607],15,9,10,3,10,0,15,28,91.3,100,2,0,21,74,81,18,0,43,16,6
Nc1ncc(-c2ccc3nccc(-c4ccncc4)c3c2)cc1S(=O)(=O)N1CCCCC1 [GSK1693850],23,7,0,3,27,0,28,1,18,13,30,89,41,31,22,5,25,11,13,43
Nc1ncc(-c2cn[nH]c2)c2scc(-c3ccc4c(c3)CCN4C(=O)Cc3ccccc3)c12 [GSK2593067],11,27,0,0,21,0,9,9,0,34,75,86,57,100,94.6,0,10,41,36,9
Fc1cc(Cl)ccc1Nc1ccnc2cc(-c3ccc(CN4CCSCC4)o3)ccc12 [GW560106],0,27,66,3,1,29,0,63,12,98.3,9,0,0,0,94.7,0,0,29,32,20
Cc1ccccc1CC(=O)N1CCc2cc(-c3cn(C)c4ncnc(N)c34)ccc21 [GSK2603346],0,0,0,0,0,0,0,4,0,36,8,31,100,100,63,0,69,10,14,2
